Most compounds without a hit are left out; they make up all but 2.5% or so of the library.
Jurkat NFkB inh: inhibitors of the PMA/ionomycin-induced NF-kB reporter in Jurkat cells | inhibition, % at 4 µM | PMA/ionomycin-induced NF-kB luciferase reporter, luminescence | actives 0.53% (n = 330,000); in the data active = inhibition above about 50%
TMEM16A inh: inhibitors of mouse TMEM16A calcium-activated chloride channel. normalized B-score (activity score, 25-100; higher = stronger inhibition) at 10 µM. HEK293 TMEM16A/YFP iodide influx fluorescence, ionomycin. Q8BHY3. actives 1.2% (n = 310,000);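 active = ratio plate-corrected score three or more library SD toward inhibition, starting fluorescence score within five deviations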;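 also: score derived from kinetic fluorescence span divided by baseline fluorescence per well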
Target sequence (Q8BHY3 whole entry, looked up): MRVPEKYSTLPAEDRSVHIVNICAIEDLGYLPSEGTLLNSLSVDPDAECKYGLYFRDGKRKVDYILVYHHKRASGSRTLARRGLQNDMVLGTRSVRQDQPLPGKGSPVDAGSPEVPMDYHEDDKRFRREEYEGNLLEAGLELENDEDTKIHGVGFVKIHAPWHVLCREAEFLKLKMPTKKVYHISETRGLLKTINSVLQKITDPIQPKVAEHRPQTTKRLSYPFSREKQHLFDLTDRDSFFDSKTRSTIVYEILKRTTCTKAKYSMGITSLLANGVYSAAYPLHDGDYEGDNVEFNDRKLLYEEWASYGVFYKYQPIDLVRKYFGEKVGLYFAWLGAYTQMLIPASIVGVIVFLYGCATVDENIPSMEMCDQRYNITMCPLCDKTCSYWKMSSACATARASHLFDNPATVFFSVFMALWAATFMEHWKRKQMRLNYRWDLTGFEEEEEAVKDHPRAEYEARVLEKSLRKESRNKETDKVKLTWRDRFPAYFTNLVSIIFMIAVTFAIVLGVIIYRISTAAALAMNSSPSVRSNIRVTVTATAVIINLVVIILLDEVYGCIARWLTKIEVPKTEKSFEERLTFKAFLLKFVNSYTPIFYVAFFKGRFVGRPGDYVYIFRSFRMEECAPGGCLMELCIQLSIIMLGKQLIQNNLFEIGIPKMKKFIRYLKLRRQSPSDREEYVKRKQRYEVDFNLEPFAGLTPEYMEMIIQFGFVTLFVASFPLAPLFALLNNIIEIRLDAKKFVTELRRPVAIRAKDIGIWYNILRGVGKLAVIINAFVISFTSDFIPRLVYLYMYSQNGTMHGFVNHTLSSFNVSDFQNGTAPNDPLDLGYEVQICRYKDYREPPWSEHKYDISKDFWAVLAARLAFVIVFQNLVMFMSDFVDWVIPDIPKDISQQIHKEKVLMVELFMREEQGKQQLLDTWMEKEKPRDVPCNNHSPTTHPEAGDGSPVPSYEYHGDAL
697 NFkB inh: lowers PMA/ionomycin-induced NF-kB signal in 697 B cells; 697 B-cell NF-kB luciferase reporter, 16 h; actives 0.33% (n = 330,000); inhibition, % at 4 µM; in the data active = inhibition above about 35%
KLF5 inh: kruppel-like factor 5 inhibition | inhibition, % at 5 µM | actives 0.23% (n = 290,000) | DLD-1 KLF5 promoter-luciferase reporter, luminescence;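 active = inhibition above a per-plate limit of that plate's mean compound inhibition plus 3 SD, cut at about 60% in these data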;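 also: 0% = DMSO wells and 100% = LY294002 at 200 µM; higher means less KLF5 promoter-driven luciferase light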
TMEM16A act: activates or potentiates the mouse TMEM16A chloride channel | HEK293 TMEM16A/YFP-H148Q/I152L, iodide quench fluorescence; stronger effect = lower value | B-score at 10 µM | actives 0.3% (n = 340,000);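 active = fluorescence-ratio B-score plate-corrected deviation score at least 3 library SD below zero, with starting fluorescence score within 5 deviations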;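 also: channel opened by trigger with iodide after compound preincubation; score built on the fluorescence ratio of max minus min over baseline; more negative score means more quench and so TMEM16A activation or potentiation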
aSyn UTR inh: 5' untranslated region of α-synuclein, MLPCN primary screen | AID 1813 | actives 0.82% (n = 300,000) | alpha-synuclein 5'UTR reporter, inhibitor activity | inhibition, % (tested at 7.5 µM); in the data active = inhibition above about 60%;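 also: H4 neuroglioblastoma cells stably carrying SNCA 5'UTR luciferase fusion; 0% = DMSO wells and 100% = positive control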
* = called active by the depositor; i = inactive; x = no result given.

SMILES	Jurkat NFkB inh	TMEM16A inh	697 NFkB inh	KLF5 inh	TMEM16A act	aSyn UTR inh
CCOc1ccc(-c2cnc(NCc3cccc4ccccc34)n2CCOC)cc1	0.6	100*	-11.1	-15.6	i	24.2
CSc1ccccc1OCc1cc(C(=O)N2CCSCC2)no1	-89.8	i	-122.8	-116.0	i	-113.2
CCCc1[nH]n(-c2nc3ccccc3s2)c(=O)c1C=NCCCOC	-0.7	i	1.5	-1.5	i	-19.6
COc1ccccc1N1CCN(Cc2ccc(O)c3ncccc23)CC1	31.0	i	-2.8	9.9	i	76.6*
Cc1cc(C(C)(C)C)oc1C(=O)N(CC(=O)NC1CCCC1)c1ccc(F)cc1	2.2	i	-46.6	-5.8	i	-8.3
O=C(Nc1ccc(F)cc1)Nc1ccc(N2CCCC2)c(S(=O)(=O)Nc2ccccc2Cl)c1	-16.5	i	-1.1	9.5	i	11.4
CN(C)c1ccc(S(=O)(=O)N2CCCCC2)cc1NC(=O)CCNC(=O)c1ccccc1Cl	x	x	x	x	i	x
COc1ccccc1NC(=O)CNC(=O)c1ccc(Br)o1	-3.7	i	-19.3	-0.8	i	-1.0
CC(=O)Nc1ccc(SCC(=O)c2cc(C)n(Cc3cccs3)c2C)cc1	-22.3	i	-234.9	-0.6	i	68.4*
Cc1c(Cl)cccc1NC(=S)C(=C([O-])c1ccc(Cl)s1)[n+]1ccccc1	x	x	x	x	i	x
Cc1[nH]n(-c2ncc(-c3ccc(Cl)cc3)s2)c(=O)c1C(c1ccc(Cl)cc1)C(C#N)C#N (stereo unspecified)	-4.4	100*	5.6	-29.2	i	-14.3
Nc1cc(=O)[nH]c(SCc2ccc(Cl)cc2Cl)n1	15.9	i	-16.6	-3.0	i	-1.1
CCc1ccc(-c2cc(C)no2)cc1S(=O)(=O)N1CCN(c2ccc(F)cc2)CC1	37.7	i	-57.1	-10.0	i	2.6
CCOC(=O)c1cccc(NC(=O)/C=C/c2ccc3c(c2)OCO3)c1	13.9	i	-37.7	23.5	i	105.8*
S=C(NCCC(c1ccccc1)c1ccccc1)Nc1ccc(Cl)cc1	-4.1	100*	-4.8	-12.4	i	6.1
COc1ccc(C(=O)Cn2nnc(-c3ccccc3NC(=O)c3ccco3)n2)cc1	24.4	i	4.2	-0.8	-11*	-15.5
CC(C)(C)n1nnnc1C(c1ccc(F)cc1)N(Cc1ccc(F)cc1)Cc1ccco1 (stereo unspecified)	9.2	i	-4.4	10.2	-5.1*	21.3
CCN(CCn1cccn1)Cc1cn[nH]c1-c1cccc2ccccc12	-3.3	i	21.6	-16.4	-6.24*	-16.8
CCCCCCCCCCOC(=O)Cn1c(COc2cccc(C)c2)[n+](C)c2ccccc21	35.1	100*	5.9	-17.2	i	64.8*
CCc1ccc(/C=N/NC(=O)c2cc(-c3ccccc3OC)nc3ccccc23)s1	-8.7	i	-3.0	-40.2	i	20.4
Cc1ccc(C)c(OCCC(=O)Nc2ccc(S(=O)(=O)N3CCCC3)cc2)c1	-27.9	x	-23.9	x	i	x
CCOC(=O)C1CCN(C(=O)c2oc3ccc4c(c3c2C)C(O)CC2(CCCCC2)O4)CC1 (stereo unspecified)	10.8	i	-19.5	-31.7	i	8.2
Cc1cc(=O)oc2cc(NC(=O)c3ccccc3C(=O)O)ccc12	2.3	i	7.3	-2.7	i	5.9
CCOc1cc(CNc2ccc(Br)cc2)cc(Br)c1OCC(=O)NC(C)(C)C	14.5	i	-4.0	-37.9	i	8.5
CCOC(=O)c1cnn(-c2ccc(NS(=O)(=O)c3ccc(Cl)cc3)cc2)c1C(F)(F)F	11.7	100*	13.0	-0.1	i	-9.9
SMILES	Jurkat NFkB inh	TMEM16A inh	697 NFkB inh	KLF5 inh	TMEM16A act	aSyn UTR inh
Cc1nc2cc(OCc3cc(C(=O)NC(C)c4cnn(C)c4)no3)ccc2s1 (stereo unspecified)	-2.6	i	16.9	-13.4	i	-4.4
CCOc1ccccc1NC(=O)C1(S(=O)(=O)c2ccc(Cl)cc2)CC1	-6.4	i	10.8	-2.2	i	3.3
Cc1ccc(C(=O)Nc2ccc(Cc3ccncc3)cc2)cc1[N+](=O)[O-]	-4.9	100*	2.1	-3.7	i	-31.8
CC(C)(C)n1nc(-c2ccc(Cl)cc2)c2c(N)ncnc21	7.4	i	-35.2	-25.1	i	104.6*
CC(C)(C)C1CCC2(CC1)C(C#N)=C(SCC(=O)NC1CCCCC1)NC(=O)C2C#N (stereo unspecified)	6.5	100*	-20.5	-7.8	i	36.4
O=C(O)C1=C[C@@H](c2ccccc2)C[C@@H](OCc2ccc(CO)cc2)O1	-11.8	i	10.6	-8.2	-12.8*	7.9
N=c1oc2ccccc2cc1C(=O)Nc1ccc(F)cc1	x	i	x	-172.6	i	-153.7
Nc1c(C(=O)N2CCOCC2)sc2nc3c(cc12)CCCC3	-14.6	i	1.1	-11.0	i	75.7*
CCN1/C(=C\C=C(C(C)=O)C(C)=O)Sc2ccccc21	0.2	i	8.0	-11.2	-5.62*	-16.7
COc1ccc(CN(Cc2cccn2C)C(=O)c2cc3cc(OC)ccc3[nH]2)cc1	12.7	i	-9.6	-54.3	i	34.0
COc1ccc(N2C(=O)CCC(C(=O)O)C2c2ccc(F)cc2)cc1 (stereo unspecified)	-20.1	i	-24.2	-3.0	i	-1.3
COc1ccc(OCC(O)CNS(=O)(=O)c2ccc(NC(C)=O)cc2)cc1 (stereo unspecified)	-5.5	i	-11.5	-13.0	i	7.8
CCOC(=O)C1CCN(S(=O)(=O)c2ccc(C(=O)OC)cc2)CC1	-16.4	i	-8.4	7.1	-13.5*	26.8
CCOC(=O)c1csc(NC(=O)CSc2nnnn2-c2ccc(OC)cc2)n1	18.7	i	7.1	-10.3	i	13.9
CC(Oc1ccccc1F)C(=O)NC1CCS(=O)(=O)C1 (stereo unspecified)	-1.0	i	14.2	-32.7	i	2.2
O=C(C1CCCN(S(=O)(=O)c2ccc(F)cc2)C1)N1CCCCC1 (stereo unspecified)	-7.3	i	-3.9	-20.6	i	9.0
CC(=NNC(=S)N1CC2CCC(CC2)C1)c1ccncn1	x	x	x	x	i	x
CCn1c(N)c(C(=O)NC)sc1=S	5.4	100*	26.5	-10.2	i	-0.3
COc1ccccc1NC(=O)O/N=C(\N)c1ccccc1	13.4	i	26.6	7.1	i	11.7
Cc1ccc(C(=O)Nc2nnc(SCC(=O)N3CCCc4ccccc43)s2)cc1	-10.7	i	-76.6	-36.4	i	74.5*
Cc1cc(C(=O)CSc2nnc(-c3ccc(OC(F)F)cc3)o2)c(C)n1Cc1cccs1	14.0	i	20.8	-8.3	i	9.4
CCN1CCN(c2ccc(S(=O)(=O)N3CCCCC3)cc2NC(=O)c2ccc([N+](=O)[O-])o2)CC1	26.0	i	15.1	x	i	-31.9
NC(=O)c1c(NC(=O)c2ccccc2C(=O)O)sc2c1CCCC2	18.2	i	0.3	-16.3	i	6.3

Screening results from PubChem.
